Records with an inconclusive call do not appear. Activity calls are given as the source filed them. Rule as the data show it, unless noted: active = percent of DMSO control GFP below about 86%; inactive = the rest, inconclusive results apart.
Tests used:
[1] = rapamycin-like changes in RPL19A-GFP expression – cell-based, S. cerevisiae, multiplex flow cytometry, primary screen (AID 1862);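 also: lower values mimic rapamycin by blocking the RPL19A rise seen in DMSO cells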; details: S. cerevisiae RPL19A-GFP strain, flow cytometry fluorescence, 3 h; at 10 µM; stronger effect = lower value
[2] = TOR pathway GLN3 branch reporter MEP2-GFP changes – S. cerevisiae, multiplex flow cytometry, primary screen (AID 1867;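 active = GFP response, as percent of the DMSO control, above the screen-wide mean plus 3 SD, about 139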;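 also: median GFP channel fluorescence of barcode-gated MEP2-GFP cells measured by flow cytometry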); details: S. cerevisiae MEP2-GFP strain, 3 h, at 10 µM, stronger effect = higher value, 100% means same as DMSO wells
[3] = TOR pathway RTG branch CIT2 reporter changes – S. cerevisiae, GFP fusion, multiplex flow cytometry, primary screen (AID 1870;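 active = percent response above a set limit, the screen-wide mean plus 3 SD, cut at about 130% in these data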;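 also: barcoded CIT2-GFP strain pooled with four other GFP strains with rapamycin as positive control; median GFP fluorescence per well over plate mean of DMSO wells so 100% = DMSO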); details: S. cerevisiae CIT2-GFP expression, 3 h, at 10 µM, stronger effect = higher value
[4] = TOR pathway LAP4-GFP level changes – S. cerevisiae, multiplex flow cytometry, primary screen (AID 1873;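 active = GFP signal, as percent of the solvent control, above the screen mean plus 3 SD, about 149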); details: S. cerevisiae LAP4-GFP expression, 3 h, at 10 µM, stronger effect = higher value
[5] = yeast AGP1-GFP level changes, GLN3 branch – cell-based, multiplex flow cytometry, S. cerevisiae, primary screen (AID 1887;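 active = GFP signal above the screen-wide mean plus 3 SD, that is over about 124.5% of the solvent control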;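 also: AGP1-GFP fusion strain of S. cerevisiae within a five-strain barcoded multiplex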); details: 3 h, at 10 µM, stronger effect = higher value
[6] = reduced mouse 2C T cell binding to pMHC/ICAM-1 vesicles – MLPCN validation set, flow cytometry, LFA-1/ICAM-1 modulator project, pilot screen (AID 2523;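 active = response below a set limit, under 55% cells CD8-positive and vesicle-bound, and CD8 cells' 90th-percentile brightness under 279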;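 as to vesicle binding response: mean PE anti-B7-1 fluorescence of CD8+ cells relative to row control; 100% = QL9-loaded vesicles with DMSO vehicle in the same plate row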); details: 2C mouse CD8+ T cells, at 7 µM, stronger effect = lower value; double positive events: measured here: CD8+/vesicle+ event percentage
[7] = target: Integrin beta-1 (Homo sapiens) + Integrin alpha-4 (Homo sapiens) (UniProt P13612+P05556); assay: alpha4beta1 integrin LIBS antibody binding reduction – U937 cells, HUTS-21 mAb, flow cytometry, validation set, VLA-4 allosteric modulator project, pilot screen (AID 2674;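 active = inhibition above 50%, about 3 SD of the validation set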;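 also: antibody binding induced by the VLA-4 ligand LDV present at three times its Kd; 0% = LDV ligand with antibody and no compound and 100% = antibody without LDV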); details: HUTS-21 LIBS mAb binding, at 6.7 µM, stronger effect = higher value, binding induced by LDV ligand
Integrin beta-1 (Homo sapiens) + Integrin alpha-4 (Homo sapiens), sequence (P05556 whole entry, looked up): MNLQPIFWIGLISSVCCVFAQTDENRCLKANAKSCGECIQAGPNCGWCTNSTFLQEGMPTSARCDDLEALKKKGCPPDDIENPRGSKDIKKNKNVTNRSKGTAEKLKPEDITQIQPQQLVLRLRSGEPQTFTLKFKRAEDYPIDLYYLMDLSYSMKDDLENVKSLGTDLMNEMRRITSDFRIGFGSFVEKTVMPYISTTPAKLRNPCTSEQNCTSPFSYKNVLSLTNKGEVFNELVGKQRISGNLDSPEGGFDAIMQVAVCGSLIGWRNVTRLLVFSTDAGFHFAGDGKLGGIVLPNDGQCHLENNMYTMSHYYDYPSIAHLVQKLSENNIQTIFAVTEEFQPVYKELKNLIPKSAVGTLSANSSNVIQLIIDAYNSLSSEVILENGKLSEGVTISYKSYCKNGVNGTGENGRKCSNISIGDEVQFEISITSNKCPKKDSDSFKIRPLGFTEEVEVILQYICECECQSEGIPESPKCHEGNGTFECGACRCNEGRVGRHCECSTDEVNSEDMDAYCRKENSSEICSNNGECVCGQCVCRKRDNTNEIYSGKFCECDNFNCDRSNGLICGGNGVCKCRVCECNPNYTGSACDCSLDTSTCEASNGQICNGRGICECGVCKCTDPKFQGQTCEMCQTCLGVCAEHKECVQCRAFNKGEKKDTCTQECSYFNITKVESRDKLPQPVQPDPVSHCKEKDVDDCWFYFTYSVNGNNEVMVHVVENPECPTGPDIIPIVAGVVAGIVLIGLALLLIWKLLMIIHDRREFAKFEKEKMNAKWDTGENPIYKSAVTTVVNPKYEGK
Integrin beta-1 (Homo sapiens) + Integrin alpha-4 (Homo sapiens), sequence (P13612 whole entry, looked up): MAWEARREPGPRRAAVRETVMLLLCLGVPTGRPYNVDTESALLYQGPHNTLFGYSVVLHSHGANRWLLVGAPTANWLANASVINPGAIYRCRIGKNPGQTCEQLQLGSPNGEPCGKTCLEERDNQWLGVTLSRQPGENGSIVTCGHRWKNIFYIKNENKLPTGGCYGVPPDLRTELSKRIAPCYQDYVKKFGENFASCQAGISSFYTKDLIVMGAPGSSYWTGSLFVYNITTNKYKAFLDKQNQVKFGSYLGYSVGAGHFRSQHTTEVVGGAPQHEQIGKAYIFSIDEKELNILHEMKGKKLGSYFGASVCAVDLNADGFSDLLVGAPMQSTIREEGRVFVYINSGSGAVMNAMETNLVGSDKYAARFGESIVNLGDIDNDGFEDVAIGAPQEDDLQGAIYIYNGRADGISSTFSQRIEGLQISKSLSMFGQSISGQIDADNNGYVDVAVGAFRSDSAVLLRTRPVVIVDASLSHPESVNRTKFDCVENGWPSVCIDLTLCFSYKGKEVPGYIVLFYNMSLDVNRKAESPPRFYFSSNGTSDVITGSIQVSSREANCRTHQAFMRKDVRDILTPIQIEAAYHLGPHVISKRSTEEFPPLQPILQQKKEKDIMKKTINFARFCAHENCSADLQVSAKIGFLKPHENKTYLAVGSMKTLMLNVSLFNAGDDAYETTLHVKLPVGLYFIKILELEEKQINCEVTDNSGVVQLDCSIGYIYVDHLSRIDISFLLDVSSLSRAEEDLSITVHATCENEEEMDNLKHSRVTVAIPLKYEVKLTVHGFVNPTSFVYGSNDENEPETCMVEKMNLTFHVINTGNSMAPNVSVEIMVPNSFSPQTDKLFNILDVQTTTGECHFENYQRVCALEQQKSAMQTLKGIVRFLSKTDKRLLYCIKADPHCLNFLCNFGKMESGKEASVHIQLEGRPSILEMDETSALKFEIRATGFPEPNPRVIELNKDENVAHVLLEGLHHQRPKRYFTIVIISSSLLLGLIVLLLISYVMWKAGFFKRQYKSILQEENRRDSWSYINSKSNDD

[8] = calorie-restriction mimetic ROS inhibitors, yeast – validation compound set, pilot screen (AID 2706;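 active = superoxide response below 65% of plate, a cut near 3 SD across the whole screen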;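 also: yeast exposed to compound for one week at 30 degrees C before staining; 100% = mean of all compound wells on the same plate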); details: S. cerevisiae aging, superoxide DHE fluorescence; at 10 µM; stronger effect = lower value
[9] = target: Beta-adrenergic receptor kinase 1 (Homo sapiens) (UniProt P25098); assay: GRK2 binders displacing RNA aptamer, biochemical, validation, human GRK2, bead flow cytometry (AID 488806;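 active = aptamer binding inhibition above 30%, about 3 SD of noise from non-fluorescent compounds; inactive = inhibition at or below 30%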); details: bead-bound GRK2, FAM-aptamer displacement, at 10 µM, stronger effect = higher value
Beta-adrenergic receptor kinase 1 (Homo sapiens), sequence (P25098 whole entry, looked up): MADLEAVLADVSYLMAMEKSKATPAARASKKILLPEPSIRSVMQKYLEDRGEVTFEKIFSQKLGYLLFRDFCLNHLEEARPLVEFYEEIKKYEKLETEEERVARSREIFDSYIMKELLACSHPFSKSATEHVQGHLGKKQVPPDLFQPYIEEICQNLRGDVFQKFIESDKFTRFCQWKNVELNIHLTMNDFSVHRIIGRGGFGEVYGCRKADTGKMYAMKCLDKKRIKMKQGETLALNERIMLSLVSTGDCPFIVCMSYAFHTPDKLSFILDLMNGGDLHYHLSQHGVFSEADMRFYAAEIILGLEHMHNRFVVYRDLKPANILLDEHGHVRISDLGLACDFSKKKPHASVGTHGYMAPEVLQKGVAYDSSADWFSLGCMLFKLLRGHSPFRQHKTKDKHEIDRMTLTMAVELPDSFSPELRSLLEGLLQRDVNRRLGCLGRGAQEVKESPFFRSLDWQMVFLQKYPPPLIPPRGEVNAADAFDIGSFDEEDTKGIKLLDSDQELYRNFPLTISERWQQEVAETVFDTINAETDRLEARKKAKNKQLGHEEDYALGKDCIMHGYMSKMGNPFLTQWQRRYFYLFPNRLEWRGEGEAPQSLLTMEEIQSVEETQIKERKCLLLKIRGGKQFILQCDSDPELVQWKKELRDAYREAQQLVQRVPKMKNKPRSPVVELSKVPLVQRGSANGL

[10] = target: Beta-2 adrenergic receptor (Homo sapiens) (UniProt P07550); assay: agonist-induced loss of surface beta2AR – cell-based, FAP fluorogen, flow cytometry, validation set, pilot screen (AID 504459;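 active = percent response above 42, roughly 3 SD of non-fluorescent test compounds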;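 also: agonist-driven loss of surface beta2AR via internalization measured by FAP dye flow cytometry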); details: Am2.2-beta2AR cells, at 10 µM, stronger effect = higher value
Beta-2 adrenergic receptor (Homo sapiens), sequence (P07550 whole entry, looked up): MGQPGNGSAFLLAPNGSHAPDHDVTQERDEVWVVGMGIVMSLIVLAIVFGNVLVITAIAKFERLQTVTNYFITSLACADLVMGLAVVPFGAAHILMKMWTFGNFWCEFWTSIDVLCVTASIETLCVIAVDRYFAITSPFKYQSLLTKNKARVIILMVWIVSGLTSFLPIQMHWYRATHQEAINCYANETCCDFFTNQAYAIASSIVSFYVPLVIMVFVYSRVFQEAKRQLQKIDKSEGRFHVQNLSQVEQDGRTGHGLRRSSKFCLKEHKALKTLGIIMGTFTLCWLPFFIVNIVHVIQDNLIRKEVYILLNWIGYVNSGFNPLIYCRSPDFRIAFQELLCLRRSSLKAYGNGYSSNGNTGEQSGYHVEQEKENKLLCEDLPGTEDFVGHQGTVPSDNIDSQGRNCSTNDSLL

[11] = target: AP-2 complex subunit beta (Homo sapiens) (UniProt P63010); assay: beta-arrestin/AP2 interaction blockers – biochemical, validation set, GST-AP2 beads, flow cytometry, pilot screen (AID 504541;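 active = inhibition above 54%, about 3 SD of non-fluorescent compounds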;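 also: AP2 carries R879A mutation and is captured from E. coli lysate; bead-bound FITC arrestin peptide fluorescence measuring arrestin peptide binding to AP2; 0% = DMSO wells and 100% = excess unlabeled arrestin peptide control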); details: FITC arrestin peptide, at 10 µM, stronger effect = higher value, AP2 beta2 appendage fragment, R879A mutant
AP-2 complex subunit beta (Homo sapiens), sequence (P63010 whole entry, looked up, the tested form may be a part, one chain of several): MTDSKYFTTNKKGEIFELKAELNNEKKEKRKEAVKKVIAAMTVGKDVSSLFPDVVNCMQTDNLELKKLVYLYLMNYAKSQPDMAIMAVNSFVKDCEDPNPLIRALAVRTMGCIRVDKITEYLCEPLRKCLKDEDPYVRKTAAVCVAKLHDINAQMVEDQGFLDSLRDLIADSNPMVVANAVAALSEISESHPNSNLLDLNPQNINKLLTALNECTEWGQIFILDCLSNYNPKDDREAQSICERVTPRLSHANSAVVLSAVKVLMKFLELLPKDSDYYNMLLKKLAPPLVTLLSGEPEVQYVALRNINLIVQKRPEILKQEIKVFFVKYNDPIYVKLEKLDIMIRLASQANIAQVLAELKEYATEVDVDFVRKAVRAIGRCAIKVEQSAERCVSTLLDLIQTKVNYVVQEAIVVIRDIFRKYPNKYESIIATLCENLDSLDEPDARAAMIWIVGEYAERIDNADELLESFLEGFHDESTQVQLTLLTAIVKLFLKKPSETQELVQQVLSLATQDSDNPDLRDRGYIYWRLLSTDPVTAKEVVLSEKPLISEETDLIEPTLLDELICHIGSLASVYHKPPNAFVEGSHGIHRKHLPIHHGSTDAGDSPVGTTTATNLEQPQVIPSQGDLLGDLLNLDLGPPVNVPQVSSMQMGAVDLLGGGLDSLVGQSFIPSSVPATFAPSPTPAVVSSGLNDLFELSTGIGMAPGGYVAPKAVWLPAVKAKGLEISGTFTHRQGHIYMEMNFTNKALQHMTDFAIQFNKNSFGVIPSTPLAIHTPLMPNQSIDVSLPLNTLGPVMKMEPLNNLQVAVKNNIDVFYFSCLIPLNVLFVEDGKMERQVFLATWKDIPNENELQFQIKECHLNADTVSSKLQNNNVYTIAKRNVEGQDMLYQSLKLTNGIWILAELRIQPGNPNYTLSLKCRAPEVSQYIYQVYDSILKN

[12] = cytosolic pH regulators acting via V-ATPase – S. cerevisiae, pHLuorin, HTS validation (AID 504600; in the data active = response above about 15%;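 also: plate controls were DMSO for no effect and reference compound for full effect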); details: V-ATPase proton transport, at 10 µM, stronger effect = higher value
[13] = test system: anti-desmoglein-3 scFv antibody binding to human DSG3; assay: blockers of pathogenic pemphigus antibody–desmoglein-3 binding – biochemical, validation compound set, bead-based, flow cytometry, pilot screen (AID 588368;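 active = binding below the plate cutoff, the plate median minus 3 SD, with a reading above zero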;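 also: signal is the median channel fluorescence of bead-bound GFP antibody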); details: Protein G beads, DSG3-Fc, scFv-GFP binding, at 10 µM, stronger effect = lower value
[14] = Nile Red efflux blockade in pump-expressing yeast – validation compound set, multiplex, phenotypic, pilot screen (AID 588506;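 active = efflux inhibition above 0.42, the validation set average plus 4 SD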;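 also: Nile Red retained in cells so higher fluorescence means more efflux inhibition; 0 = negative control wells and 1 = enniatin B 25 µM full block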); details: S. cerevisiae pump-expressing triplex, Nile Red efflux flow cytometry; at 10 µM; stronger effect = higher value; the pumps come from Candida albicans
[15] = target: ATP-binding cassette sub-family B member 6 (Homo sapiens) (UniProt Q9NP58); assay: blockers of ABCB6-driven porphyrin uptake – K562-ABCB6 cells, flow cytometry, validation set, pilot screen (AID 588550;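 active = inhibition above the screen-wide mean plus 3 SD, about 51%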;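 also: 0% = DMSO wells and 100% = benzethonium chloride 70 µM positive control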); details: K562-ABCB6 porphyrin accumulation, 1 h, at 10 µM, stronger effect = higher value
ATP-binding cassette sub-family B member 6 (Homo sapiens), sequence (Q9NP58 whole entry, looked up): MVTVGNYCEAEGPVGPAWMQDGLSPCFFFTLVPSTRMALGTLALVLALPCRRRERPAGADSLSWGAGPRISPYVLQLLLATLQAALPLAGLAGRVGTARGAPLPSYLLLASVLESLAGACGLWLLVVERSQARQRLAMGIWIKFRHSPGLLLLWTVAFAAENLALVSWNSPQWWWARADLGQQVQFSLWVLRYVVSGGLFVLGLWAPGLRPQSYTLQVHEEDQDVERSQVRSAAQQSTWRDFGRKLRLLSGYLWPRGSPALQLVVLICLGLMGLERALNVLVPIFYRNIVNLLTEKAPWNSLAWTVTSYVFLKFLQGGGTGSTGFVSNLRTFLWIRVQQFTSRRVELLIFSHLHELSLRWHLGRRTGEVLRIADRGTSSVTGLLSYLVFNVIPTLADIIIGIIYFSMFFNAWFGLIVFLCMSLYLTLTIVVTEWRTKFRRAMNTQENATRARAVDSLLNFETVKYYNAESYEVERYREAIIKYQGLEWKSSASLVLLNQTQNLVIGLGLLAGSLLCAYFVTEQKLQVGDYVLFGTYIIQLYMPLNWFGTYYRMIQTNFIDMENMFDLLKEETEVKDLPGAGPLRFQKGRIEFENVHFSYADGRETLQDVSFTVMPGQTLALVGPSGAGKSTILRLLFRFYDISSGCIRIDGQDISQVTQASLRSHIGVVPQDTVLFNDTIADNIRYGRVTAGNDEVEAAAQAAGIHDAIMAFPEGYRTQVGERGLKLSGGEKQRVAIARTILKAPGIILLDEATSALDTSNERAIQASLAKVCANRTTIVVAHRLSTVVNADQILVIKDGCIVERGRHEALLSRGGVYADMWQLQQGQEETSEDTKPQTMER

[16] = AML differentiation inducers, ER-HoxA9 marrow cells – cell-based, GFP/MAC1 double positive, flow cytometry, validation set, primary screen (AID 588685;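 active = differentiation response of at least 50%, scaled between solvent and reference control, from cells with both markers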;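 also: compound exposure lasts four days before antibody staining and flow analysis; 0% = DMSO wells and 100% = 5 µM fulvestrant positive control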); details: stronger effect = higher value, normalized: vehicle 0, fulvestrant 100

CCCCCCCCNC(C)C(O)c1ccc(SC(C)C)cc1 (stereo not given)
active: vesicle binding response [6] 47.2%
inactive: percent of DMSO control GFP [1] 93.5% | GFP response vs DMSO [2] 130% | percent response of DMSO control [3] 102% | GFP response vs DMSO [4] 85.3% | GFP response, % of DMSO [5] 92.2% | inhibition [7] -12% | superoxide response (% of plate) [8] 115% | aptamer binding inhibition [9] -13% | response [10] 10.9% | inhibition [11] 15.9% | response [12] -2.14% | binding (% of control) [13] 109% | efflux inhibition (fraction of control) [14] -0.17 | inhibition [15] 11% | differentiation response [16] 2.46%
38.1%: double positive events [6]

CCNC(=O)C12CCC(C)(C(=O)O1)C2(C)C (stereo not given)
inactive: percent of DMSO control GFP [1] 105% | GFP response vs DMSO [2] 102% | percent response of DMSO control [3] 102% | GFP response vs DMSO [4] 95.8% | GFP response, % of DMSO [5] 101% | vesicle binding response [6] 120% | inhibition [7] 8.28% | superoxide response (% of plate) [8] 105% | aptamer binding inhibition [9] 2% | response [10] 6.09% | inhibition [11] 6.39% | response [12] 2.81% | binding (% of control) [13] 95.7% | efflux inhibition (fraction of control) [14] -0.54 | inhibition [15] 7% | differentiation response [16] 1.17%
60.6%: double positive events [6]

N/C(=N\OC(=O)/C=C/c1ccccc1)c1ccc(Br)cc1
inactive: percent of DMSO control GFP [1] 103% | GFP response vs DMSO [2] 106% | percent response of DMSO control [3] 107% | GFP response vs DMSO [4] 101% | GFP response, % of DMSO [5] 94.2% | vesicle binding response [6] 195% | inhibition [7] -3.57% | superoxide response (% of plate) [8] 107% | aptamer binding inhibition [9] 3% | response [10] 0.58% | inhibition [11] 40.4% | response [12] -3.5% | binding (% of control) [13] 100% | efflux inhibition (fraction of control) [14] -0.01 | inhibition [15] 13% | differentiation response [16] -3.67%
65%: double positive events [6]

CC(=O)NC(NC(=S)N1CCCCCC1)C(Cl)(Cl)Cl (stereo not given)
inactive: percent of DMSO control GFP [1] 102% | GFP response vs DMSO [2] 104% | percent response of DMSO control [3] 98.9% | GFP response vs DMSO [4] 95.3% | GFP response, % of DMSO [5] 99.5% | vesicle binding response [6] 126% | inhibition [7] -20.2% | superoxide response (% of plate) [8] 104% | aptamer binding inhibition [9] 0% | response [10] 2.95% | inhibition [11] -7.04% | response [12] 0.33% | binding (% of control) [13] 94.8% | efflux inhibition (fraction of control) [14] 0.05 | inhibition [15] -1% | differentiation response [16] 6.11%
64.5%: double positive events [6]

CC(C)CC(=O)NC(NC(=O)CC(C)C)c1cccc([N+](=O)[O-])c1
inactive: percent of DMSO control GFP [1] 101% | GFP response vs DMSO [2] 102% | percent response of DMSO control [3] 111% | GFP response vs DMSO [4] 100% | GFP response, % of DMSO [5] 100% | vesicle binding response [6] 118% | inhibition [7] 1.59% | superoxide response (% of plate) [8] 118% | aptamer binding inhibition [9] 19% | response [10] 3.17% | inhibition [11] 7.92% | response [12] 3.51% | binding (% of control) [13] 99% | efflux inhibition (fraction of control) [14] 0.09 | inhibition [15] 11% | differentiation response [16] -8.96%
60.1%: double positive events [6]

O=C(COc1ccc2ccc(=O)oc2c1)c1ccccc1
inactive: percent of DMSO control GFP [1] 91.1% | GFP response vs DMSO [2] 130% | percent response of DMSO control [3] 102% | GFP response vs DMSO [4] 85.3% | GFP response, % of DMSO [5] 88.4% | vesicle binding response [6] 132% | inhibition [7] -8.09% | superoxide response (% of plate) [8] 98.8% | aptamer binding inhibition [9] 1% | response [10] -4.3% | inhibition [11] 14.3% | response [12] -1.1% | binding (% of control) [13] 97.6% | efflux inhibition (fraction of control) [14] 0.19 | inhibition [15] -10% | differentiation response [16] -0.82%
59.9%: double positive events [6]

CC1=NS(=O)(=O)c2cc(Cl)ccc2N1
inactive: percent of DMSO control GFP [1] 98.8% | GFP response vs DMSO [2] 105% | percent response of DMSO control [3] 93.1% | GFP response vs DMSO [4] 84.1% | GFP response, % of DMSO [5] 97% | vesicle binding response [6] 964% | inhibition [7] -3.57% | superoxide response (% of plate) [8] 104% | aptamer binding inhibition [9] 3% | response [10] -5.04% | inhibition [11] 14.6% | response [12] -1.96% | binding (% of control) [13] 101% | efflux inhibition (fraction of control) [14] -0.1 | inhibition [15] 4% | differentiation response [16] 34.5%
63.9%: double positive events [6]

Cc1[nH]c2ccccc2c1C(=O)C(=O)NCc1ccco1
62%: double positive events [6]
inactive: percent of DMSO control GFP [1] 103% | GFP response vs DMSO [2] 104% | percent response of DMSO control [3] 101% | GFP response vs DMSO [4] 112% | GFP response, % of DMSO [5] 113% | vesicle binding response [6] 151% | inhibition [7] -14.7% | superoxide response (% of plate) [8] 97.1% | aptamer binding inhibition [9] 8% | response [10] -22.4% | inhibition [11] 5.02% | response [12] -4.14% | binding (% of control) [13] 106% | efflux inhibition (fraction of control) [14] -0.04 | inhibition [15] 4% | differentiation response [16] -4%

CC(=O)[C@@]1(O)CC[C@H]2[C@@H]3C[C@H](C)C4=CC(=O)C=C[C@]4(C)[C@@]3(F)[C@@H](O)C[C@@]21C
63.3%: double positive events [6]
inactive: percent of DMSO control GFP [1] 102% | GFP response vs DMSO [2] 134% | percent response of DMSO control [3] 110% | GFP response vs DMSO [4] 93% | GFP response, % of DMSO [5] 95.2% | vesicle binding response [6] 157% | inhibition [7] 2.58% | superoxide response (% of plate) [8] 99.4% | aptamer binding inhibition [9] 5% | response [10] -0.53% | inhibition [11] 32.1% | response [12] -3.11% | binding (% of control) [13] 101% | efflux inhibition (fraction of control) [14] -0.35 | inhibition [15] 9% | differentiation response [16] 9.83%

O=C1c2ccccc2C2(c3ccccc3)NCCN12 (stereo not given)
59.5%: double positive events [6]
inactive: percent of DMSO control GFP [1] 101% | GFP response vs DMSO [2] 102% | percent response of DMSO control [3] 109% | GFP response vs DMSO [4] 95.9% | GFP response, % of DMSO [5] 99.8% | vesicle binding response [6] 122% | inhibition [7] -14.5% | superoxide response (% of plate) [8] 92.9% | aptamer binding inhibition [9] 0% | response [10] -0.82% | inhibition [11] 6.52% | response [12] 11.8% | binding (% of control) [13] 104% | efflux inhibition (fraction of control) [14] -0.19 | inhibition [15] 3% | differentiation response [16] -14.8%

Reference: PubChem BioAssay
